The supplement of paper PMC8728848
The full list was thinned out, with the strongest signals kept by preference.

Assays:
Assay in all cases: glycan array binding signal (z-score within array); higher = stronger binding
Details in all cases: glycan notation: IUPAC condensed, linker removed
[1] = target: Gal(b1-4)GlcNAc6P
Summary of the method: (§1)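 Glycan array binding is given as a within-array Z-score, which can be read as non-binding when negative. The arrays, 3228 of them, came from the Consortium for Functional Glycomics database and were retained only where the protein sequence was available. Z-scores were averaged across arrays of the same protein sequence at different concentrations or buffers and across linkers.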

[2] = target: Gal3S(b1-3)GalNAc
Summary of the method: as §1

[3] = target: Gal6S(b1-4)Glc
Summary of the method: as §1

[4] = target: GalNAc(b1-4)GlcNAc(b1-2)Man
Summary of the method: as §1

[5] = target: Glc(b1-6)Glc
Summary of the method: as §1

[6] = target: GlcNAc(a1-4)Gal(b1-4)GlcNAc
Summary of the method: as §1

[7] = target: GlcNAc(b1-3)Man
Summary of the method: as §1

[8] = target: Kdn(a2-3)Gal(b1-4)Glc
Summary of the method: as §1

[9] = target: Kdn(a2-3)Gal(b1-4)GlcNAc
Summary of the method: as §1

[10] = target: Man(a1-2)Man(a1-3)[Man(a1-2)Man(a1-6)]Man
Summary of the method: as §1

[11] = target: Man(a1-3)[Man(a1-6)]Man
Summary of the method: as §1

[12] = target: Man(a1-3)[Man(a1-6)]Man(a1-6)[Man(a1-2)Man(a1-3)]Man(b1-4)GlcNAc(b1-4)GlcNAc
Summary of the method: as §1

[13] = target: MurNAc(b1-4)GlcNAc
Summary of the method: as §1

[14] = target: Neu5Ac(a2-3)Gal
Summary of the method: as §1

[15] = target: Neu5Ac(a2-3)Gal(b1-3)GalNAc(b1-3)Gal(a1-4)Gal(b1-4)Glc
Summary of the method: as §1

[16] = target: Neu5Ac(a2-3)Gal(b1-3)GlcNAc(b1-2)Man(a1-3)[GlcNAc(b1-4)][Neu5Ac(a2-3)Gal(b1-3)GlcNAc(b1-2)Man(a1-6)]Man(b1-4)GlcNAc(b1-4)GlcNAc
Summary of the method: as §1

[17] = target: Neu5Ac(a2-3)Gal(b1-4)GlcNAc(b1-3)Gal
Summary of the method: as §1

[18] = target: Neu5Ac(a2-3)Gal(b1-4)GlcNAc(b1-3)Gal(b1-4)GlcNAc(b1-3)Gal(b1-4)GlcNAc(b1-2)Man(a1-3)[Neu5Ac(a2-3)Gal(b1-4)GlcNAc(b1-3)Gal(b1-4)GlcNAc(b1-3)Gal(b1-4)GlcNAc(b1-2)Man(a1-6)]GalNAc
Summary of the method: as §1

[19] = target: Neu5Ac(a2-3)Gal(b1-4)[Fuc(a1-3)]GlcNAc(b1-3)GalNAc
Summary of the method: as §1

[20] = target: Neu5Ac(a2-3)[GalNAc(b1-4)]Gal(b1-4)Glc
Summary of the method: as §1

[21] = target: Neu5Ac(a2-6)Gal(b1-4)GlcNAc(b1-2)Man(a1-3)[Neu5Ac(a2-6)Gal(b1-4)GlcNAc(b1-2)Man(a1-6)]Man(b1-4)GlcNAc(b1-4)GlcNAc
Summary of the method: as §1

[22] = target: Neu5Ac(a2-6)Gal(b1-4)GlcNAc(b1-3)Gal(b1-4)GlcNAc(b1-3)[Neu5Ac(a2-6)Gal(b1-4)GlcNAc(b1-3)Gal(b1-4)GlcNAc(b1-6)]GalNAc
Summary of the method: as §1

[23] = target: Neu5Ac(a2-6)Gal(b1-4)GlcNAc(b1-3)[Neu5Ac(a2-6)Gal(b1-4)GlcNAc(b1-6)]GalNAc
Summary of the method: as §1

[24] = target: Neu5Ac(a2-6)GalNAc(b1-4)GlcNAc6S
Summary of the method: as §1

[25] = target: Neu5Ac(a2-6)GlcNAc(b1-4)GlcNAc(b1-4)GlcNAc
Summary of the method: as §1

[26] = target: Neu5Ac(a2-8)Neu5Ac(a2-3)Gal(b1-4)Glc
Summary of the method: as §1

[27] = target: Neu5Ac(a2-8)Neu5Ac(a2-3)Gal(b1-4)GlcNAc
Summary of the method: as §1

[28] = target: Neu5Ac(a2-8)Neu5Ac(a2-8)Neu5Ac(a2-3)Gal(b1-4)Glc
Summary of the method: as §1

[29] = target: Neu5Gc(a2-3)Gal(b1-4)GlcNAc
Summary of the method: as §1

B1: CPA (Cicer arietinum) (protein)
chain: MAFSYLNLVLVTLTTLFFLQTTKVKSQKSVSFHITNFTISRPSITLQGTAEFLPNVLLLNDIEHPVFVVGRALYSKPITLWNNKTGKVASFVTSFTFDVQDLKKTVPGHGLVFFLAPSGSEIPFSSDGGNLGVVDGKNAFNRFVGVEFDNFVNSWDPKYSHVGINVNSLISTKTVKWNRVSGELVKVSIVYDSVSTTLTVIVTYKNGQISILSQLVDLKAVLPDTVNIGFSASTTLVSPRQLHNIHSWSFTSTFET
- glycan array binding signal (z-score) [1]: 5.14
- glycan array binding signal (z-score) [2]: -0.183
- glycan array binding signal (z-score) [3]: 0.138
- glycan array binding signal (z-score) [4]: 1.55
- glycan array binding signal (z-score) [5]: -0.614
- glycan array binding signal (z-score) [6]: 2.25
- glycan array binding signal (z-score) [7]: -0.558
- glycan array binding signal (z-score) [8]: -0.762
- glycan array binding signal (z-score) [9]: -0.585
- glycan array binding signal (z-score) [10]: -0.461
- glycan array binding signal (z-score) [11]: -0.635
- glycan array binding signal (z-score) [12]: 4.19
- glycan array binding signal (z-score) [13]: 0.406
- glycan array binding signal (z-score) [14]: -0.529
- glycan array binding signal (z-score) [15]: -0.601
- glycan array binding signal (z-score) [16]: -0.065
- glycan array binding signal (z-score) [17]: -0.66
- glycan array binding signal (z-score) [18]: 6.81
- glycan array binding signal (z-score) [19]: -0.322
- glycan array binding signal (z-score) [20]: -0.34
- glycan array binding signal (z-score) [21]: -0.503
- glycan array binding signal (z-score) [22]: 3.34
- glycan array binding signal (z-score) [23]: -0.588
- glycan array binding signal (z-score) [24]: -0.452
- glycan array binding signal (z-score) [25]: 2.61
- glycan array binding signal (z-score) [26]: -0.501
- glycan array binding signal (z-score) [27]: -0.647
- glycan array binding signal (z-score) [28]: -0.579
- glycan array binding signal (z-score) [29]: -0.402
